Results on 21 molecules are retold here after PubChem BioAssay.

Test [1] is described as follows: antimalarial activity against Dd2 strain (AID 2302;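 active = growth inhibition above 50% at the single 2 µM test dose, taken to imply half-maximal potency below 2 µM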;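 note: 0% = DMSO untreated growth and 100% = chloroquine plus artemisinin killed control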). Conditions: P. falciparum Dd2 in RBCs, LDH growth readout, 72 h; at 2 µM; stronger effect = higher value.
Test [2] can be described thus: HepG2 cytotoxicity, primary screen, cytotoxicity control for P. falciparum antimalarial project, cell-based, ATP luminescence (AID 2303;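 active = inhibition above 50%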;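 note: 0% = DMSO wells and 100% = digitonin-killed cells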). As to conditions: HepG2 viability, 24-48 h, at 10 µM, stronger effect = higher value.
For test [3], the target named is L-lactate dehydrogenase (Plasmodium falciparum (isolate CDC / Honduras)) (UniProt Q27743). Nature of the test: PfLDH activity inhibition – cell lysate, 3D7 strain, counter-screen for P. falciparum growth inhibition project (AID 2304).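 Note: 0% = vehicle and 100% = reference inhibitor.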 As to conditions: P. falciparum 3D7 crude extract, LDH APAD/NBT absorbance; at 2 µM; stronger effect = higher value.
A short description of test [4]: inhibition of 3D7 malaria parasite growth – strain 3D7 (AID 2306).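 Note: 0% = DMSO wells and 100% = chloroquine plus artemisinin control wells.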 As to conditions: P. falciparum 3D7 erythrocytic growth, LDH absorbance, 72 h; at 2 µM; stronger effect = higher value.
In test [5] the target is Calcium-dependent protein kinase 1 (Plasmodium falciparum (isolate 3D7)) (UniProt P62344). The test is described as follows: PfCDPK1 kinase inhibitors, biochemical, TCAMS library (AID 1159585; cut-off not given, nearly all actives have IC50 up to about 0.98 µM;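 note: inhibitors leave more ATP so luminescence rises with inhibition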). As to conditions: recombinant PfCDPK1, Kinase-Glo ATP depletion luminescence.
Test [6] addresses Plasmodium falciparum protein kinase 6 (PK6, PF3D7_1337100) (UniProt Q8IDW1). Nature of the test: PfPK6 kinase inhibitors, biochemical, TCAMS library (AID 1159586). Conditions: recombinant PfPK6, Kinase-Glo ATP depletion luminescence. In general terms: Kinase-Glo measures the ATP left after a reaction by luminescence.
Test [7] has as its target Protein kinase 7 (PK7), Plasmodium falciparum 3D7 (PF3D7_0213400) (UniProt Q7YTF7). Nature of the test: inhibition of Plasmodium PK7 catalytic activity – biochemical, TCAMS antimalarial set, Kinase-Glo luminescence (AID 1159587). As to conditions: recombinant PfPK7, Kinase-Glo ATP depletion luminescence.
Test [8] addresses Calcium-dependent protein kinase 4 (Plasmodium falciparum (isolate 3D7)) (UniProt Q8IBS5). Nature of the test: PfCDPK4 kinase inhibitors, biochemical, TCAMS library (AID 1159588; cut-off not given, nearly all actives have IC50 up to about 0.91 µM). Conditions: recombinant PfCDPK4, Kinase-Glo ATP depletion luminescence.

What is called inhibition is the drop in the measured response relative to a control, in per cent.

A number with no mark means an inactive call. For part of these data: Measured potencies and affinities stand elsewhere. Calls of active or inactive are those of the source. Unless noted, the rule behind the calls is not given here.

Calcium-dependent protein kinase 1 (Plasmodium falciparum (isolate 3D7)), sequence (P62344 whole entry, looked up): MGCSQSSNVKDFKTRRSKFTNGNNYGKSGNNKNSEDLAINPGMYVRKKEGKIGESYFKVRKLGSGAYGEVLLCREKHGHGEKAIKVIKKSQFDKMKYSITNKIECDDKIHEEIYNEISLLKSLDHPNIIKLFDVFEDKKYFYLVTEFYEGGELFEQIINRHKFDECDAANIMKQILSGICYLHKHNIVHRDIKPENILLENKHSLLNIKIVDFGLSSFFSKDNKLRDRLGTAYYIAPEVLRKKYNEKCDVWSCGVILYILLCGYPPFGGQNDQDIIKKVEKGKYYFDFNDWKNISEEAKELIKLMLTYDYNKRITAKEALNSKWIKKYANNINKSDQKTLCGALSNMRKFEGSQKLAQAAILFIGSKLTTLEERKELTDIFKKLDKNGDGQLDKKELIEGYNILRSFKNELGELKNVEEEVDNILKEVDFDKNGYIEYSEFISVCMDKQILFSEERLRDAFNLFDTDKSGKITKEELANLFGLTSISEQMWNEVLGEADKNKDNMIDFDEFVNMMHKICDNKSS
Protein kinase 7 (PK7), Plasmodium falciparum 3D7 (PF3D7_0213400), sequence (Q7YTF7 1-343): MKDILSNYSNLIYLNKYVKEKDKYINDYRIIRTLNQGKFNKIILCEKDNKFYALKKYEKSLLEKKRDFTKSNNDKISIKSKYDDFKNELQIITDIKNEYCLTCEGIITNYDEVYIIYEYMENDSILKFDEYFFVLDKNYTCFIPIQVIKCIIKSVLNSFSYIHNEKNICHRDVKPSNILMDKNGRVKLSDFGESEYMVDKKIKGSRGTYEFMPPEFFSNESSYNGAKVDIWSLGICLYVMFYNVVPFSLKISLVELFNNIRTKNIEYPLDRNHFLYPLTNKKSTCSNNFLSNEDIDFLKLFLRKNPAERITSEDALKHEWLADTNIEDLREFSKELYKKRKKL
Calcium-dependent protein kinase 4 (Plasmodium falciparum (isolate 3D7)), sequence (Q8IBS5 whole entry, looked up): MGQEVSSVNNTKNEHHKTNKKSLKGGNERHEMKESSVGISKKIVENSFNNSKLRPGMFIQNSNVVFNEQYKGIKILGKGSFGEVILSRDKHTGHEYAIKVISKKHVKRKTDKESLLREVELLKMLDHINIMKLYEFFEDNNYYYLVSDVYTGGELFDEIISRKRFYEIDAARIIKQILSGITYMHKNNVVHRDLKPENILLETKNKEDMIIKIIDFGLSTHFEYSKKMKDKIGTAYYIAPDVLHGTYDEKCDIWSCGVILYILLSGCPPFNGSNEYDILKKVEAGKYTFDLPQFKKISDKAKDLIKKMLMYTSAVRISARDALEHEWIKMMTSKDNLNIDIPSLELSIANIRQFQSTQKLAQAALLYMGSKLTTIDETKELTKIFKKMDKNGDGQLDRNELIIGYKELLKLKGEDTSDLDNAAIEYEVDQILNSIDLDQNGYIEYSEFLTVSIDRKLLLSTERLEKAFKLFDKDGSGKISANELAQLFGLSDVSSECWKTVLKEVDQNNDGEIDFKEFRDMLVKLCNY
L-lactate dehydrogenase (Plasmodium falciparum (isolate CDC / Honduras)), sequence (Q27743 whole entry, looked up): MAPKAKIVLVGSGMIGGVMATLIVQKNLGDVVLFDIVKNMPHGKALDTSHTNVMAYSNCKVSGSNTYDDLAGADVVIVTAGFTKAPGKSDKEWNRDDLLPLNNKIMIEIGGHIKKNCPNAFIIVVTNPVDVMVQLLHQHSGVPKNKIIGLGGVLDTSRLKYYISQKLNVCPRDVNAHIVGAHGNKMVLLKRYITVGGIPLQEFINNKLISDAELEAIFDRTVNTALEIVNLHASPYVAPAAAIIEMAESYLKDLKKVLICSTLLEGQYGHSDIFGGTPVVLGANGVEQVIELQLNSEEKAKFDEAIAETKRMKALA
Plasmodium falciparum protein kinase 6 (PK6, PF3D7_1337100), sequence (Q8IDW1 1-305): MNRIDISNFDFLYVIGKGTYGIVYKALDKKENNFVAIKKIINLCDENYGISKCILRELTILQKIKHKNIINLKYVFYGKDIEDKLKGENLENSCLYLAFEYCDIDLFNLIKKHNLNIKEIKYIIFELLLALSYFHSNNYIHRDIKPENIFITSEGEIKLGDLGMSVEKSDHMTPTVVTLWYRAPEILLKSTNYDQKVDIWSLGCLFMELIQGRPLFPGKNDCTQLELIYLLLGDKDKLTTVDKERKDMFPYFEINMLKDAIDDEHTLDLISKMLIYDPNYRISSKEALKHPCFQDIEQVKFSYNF

Take `CCC1(C)CC(CCNCc2ccccc2O)(c2ccccc2OC)CCO1` (stereo not drawn): the growth inhibition in test [1] was 93% (active); in test [4] it was 94% (active). The inhibition in test [2] was 10%; in test [3], -2%. Besides, the result in test [5], in test [6], in test [7] and in test [8] was inactive.
Consider `Cc1ccc2c(=O)cc(CCc3cccc(F)c3F)n(CC(=O)N(Cc3ccc(-c4ccc(C(F)(F)F)cc4)cc3)C3CCN(C(C)C)CC3)c2n1`, for which the growth inhibition in test [1] was 49%; in test [4], 100% (active). Further, the inhibition in test [2] is 58% (active); in test [3] it was -2%. For the same molecule, the result in test [5], in test [6], in test [7] and in test [8] was inactive.
As to `CC(C)C[C@@H]1C(=O)N[C@H](C2Cc3ccccc3C2)C(=O)N1[C@@H](C(=O)O)c1ccc(F)cc1F`, the growth inhibition in test [1] is -2%; in test [4], 98% (active). Also, the inhibition in test [2] is 10%; in test [3] it was -1%. Also, the outcome in test [5], in test [6], in test [7] and in test [8] was inactive.
In the case of `Cc1[nH]c(C)c(-c2ccc(OCCCCSc3ccncc3)cc2)c(=O)c1Br`, the growth inhibition in test [1] and in test [4] was 97% (active) each time. Moreover, the inhibition in test [2] was -3%; in test [3] it was -2%. The outcome in test [5], in test [6], in test [7] and in test [8] was inactive.
As for `COc1ccc2ccccc2c1CCCCN1CCN(CC(c2ccc(F)cc2)N2CCC(N3CCCC3)CC2)CC1` (stereo not drawn), the figures for the growth inhibition in test [1] and in test [4] were 73% (active) and 99% (active), respectively. In addition, the inhibition in test [2] was 74% (active); in test [3], 7%. Moreover, the outcome in test [5], in test [6], in test [7] and in test [8] was inactive.
Regarding `O=C(NC1CCN(Cc2ccccc2)CC1)c1cccc(-c2nc3ccc(Cl)cc3[nH]2)c1`, the growth inhibition is -1% in test [1] and 98% (active) in test [4]. In addition, the inhibition in test [2] is 6%; in test [3], -3%. For the same molecule, the result in test [5], in test [6], in test [7] and in test [8] was inactive.
On to `COc1ccccc1C1CC(c2ccccc2)=NN1C(=O)c1ccccc1` (stereo not drawn), for which the growth inhibition in test [1] is 93% (active); in test [4], 100% (active). Besides, the inhibition in test [2] was 13%; in test [3] it was -3%. Moreover, the result in test [5], in test [6], in test [7] and in test [8] was inactive.
Turning to `CC(O)C1CCCCN1C(=O)c1cccc(-c2cccc(-c3nc4ccccc4[nH]3)c2)c1` (stereo not drawn), the values for the growth inhibition in test [1] and in test [4] were 76% (active) and 99% (active), respectively. In addition, the figures for the inhibition in test [2] and in test [3] were 20% and -4%, respectively. The result in test [5], in test [6], in test [7] and in test [8] was inactive.
`CCNC(=O)Nc1cccc(-c2ccc(-c3nc4c(C)cccc4[nH]3)s2)c1`: the growth inhibition in test [1] is 20%; in test [4] it was 96% (active). The inhibition in test [2] was 32%; in test [3] it was -4%. Further, the result in test [5], in test [6], in test [7] and in test [8] was inactive.
Take `Cc1nc2sccn2c1C(=O)NCCc1ccccc1Cl`: the growth inhibition is 1% in test [1] and 96% (active) in test [4]. In addition, the inhibition was 6% in test [2] and 3% in test [3]. Besides, the outcome in test [5], in test [6], in test [7] and in test [8] was inactive.
For `Cc1cc2ccccc2c(CON2C(N)=NC(N)=NC2(C)C)c1C`, the values for the growth inhibition in test [1] and in test [4] were 31% and 93% (active), respectively. Also, the inhibition is 65% (active) in test [2] and -3% in test [3]. Besides, the outcome in test [5], in test [6], in test [7] and in test [8] was inactive.
Regarding `O=C(NC1CCN(c2ccnc3cc(Cl)ccc23)C1)c1ccc(F)cc1F` (stereo not drawn), the growth inhibition in test [1] and in test [4] was 100% (active) throughout. Besides, the inhibition in test [2] was 31%; in test [3], 2%. Besides, the result in test [5], in test [6], in test [7] and in test [8] was inactive.
Turning to `CCc1cc(NC2CCN(C)CC2)nc(Nc2cccc(OC)c2)n1`, the growth inhibition was 37% in test [1] and 93% (active) in test [4]. In addition, the inhibition is 22% in test [2] and -6% in test [3]. In addition, the result in test [5], in test [6], in test [7] and in test [8] was inactive.
For the molecule `Cc1cccc2[nH]c(-c3ccc(-c4cccc(CNC(C)C)c4)s3)nc12`, the growth inhibition was 97% (active) in test [1] and 100% (active) in test [4]. Also, the inhibition in test [2] is 12%; in test [3] it was 2%. Moreover, the result in test [5], in test [6], in test [7] and in test [8] was inactive.
On to `O=C(Nc1ccc(-c2cccc(-c3nc4ccc(C(F)(F)F)cc4[nH]3)c2)cc1)c1ccc(=O)[nH]n1`, for which the growth inhibition in test [1] was 13%; in test [4], 87% (active). Further, the results for the inhibition in test [2] and in test [3] were 72% (active) and -4%, respectively. Besides, the result in test [5], in test [6], in test [7] and in test [8] was inactive.
Regarding `Cc1cc2ncc(C(N)=O)c(Nc3ccc(N4CCOCC4)cc3)c2cc1S(C)(=O)=O`, the growth inhibition in test [1] was 96% (active); in test [4], 100% (active). Also, the results for the inhibition in test [2] and in test [3] were -10% and -5%, respectively. Besides, the result in test [5], in test [6], in test [7] and in test [8] was inactive.
Consider `COc1cc2nc(Nc3ccc4c(c3)OCCO4)nc(N)c2cc1OC`, for which the values for the growth inhibition in test [1] and in test [4] were 80% (active) and 101% (active), respectively. Besides, the values for the inhibition in test [2] and in test [3] were 13% and -3%, respectively. Moreover, the outcome in test [5], in test [6], in test [7] and in test [8] was inactive.
Take `COc1c(C2CCN(CCCCNC(=O)c3ccc(-c4ccc(C(F)(F)F)cc4)c(C(=O)OC(C)C)c3)CC2)ccc2c1CCCC2`: the figures for the growth inhibition in test [1] and in test [4] were 30% and 90% (active), respectively. Besides, the inhibition in test [2] was 24%; in test [3] it was 0%. Moreover, the result in test [5], in test [6], in test [7] and in test [8] was inactive.
Regarding `Cc1nc(-c2nc(N3CCC(O)CC3)ncc2-c2ccsc2)sc1C`, the growth inhibition was 35% in test [1] and 83% (active) in test [4]. For the same molecule, the inhibition in test [2] was 6%; in test [3], -2%. Besides, the outcome in test [5], in test [6], in test [7] and in test [8] was inactive.
Regarding `Cc1cc(N)c2cc(NC(=O)c3ccc4ccccc4c3)ccc2n1`, the growth inhibition is 99% (active) in test [1] and 101% (active) in test [4]. Besides, the inhibition was 33% in test [2] and 1% in test [3]. For the same molecule, the outcome in test [5], in test [6], in test [7] and in test [8] was inactive.
For `COc1ccc(CSC2CCCCC23NC(=S)NC3=S)cc1` (stereo not drawn), the growth inhibition in test [1] was -3%; in test [4] it was 97% (active). The inhibition in test [2] is -5%; in test [3], -1%. Further, the outcome in test [5], in test [6], in test [7] and in test [8] was inactive.
